{"source": "PubChem BioAssay (NCI)", "note": "This is part of a sample that, as a whole, favours compounds with a hit. Of some 79,000 tested, about 15% had one in any assay. Calls of active or inactive are those of the source. No stated cut-off is given here; in the data, active means growth inhibition above about 70%; inactive means the rest.", "data": [{"assay": "NCI Yeast Anticancer Drug Screen. Data for the bub3 strain (AID 167)", "conditions": "S. cerevisiae bub3 mutant strain, at 50.0 µM, stronger effect = higher value", "in_short": "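In this screen, a yeast mutant lacking normal mitotic checkpoint function is challenged with compound. Relative growth versus vehicle gives the inhibition value.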", "values": [{"smiles": "O=C1c2ccc(=O)[nH]c2C(=O)C2CC3=C(CCCC3)CC12", "note": "(stereo not given)", "growth inhibition": "42.5% (inactive)"}, {"smiles": "Cc1cccc(N2CC3CC4C=CC3(C2)O4)c1", "note": "(stereo not given)", "growth inhibition": "22.1% (inactive)"}, {"smiles": "CCOC(=O)C(NC(N)=O)C(=O)OCC", "growth inhibition": "21.9% (inactive)"}, {"smiles": "CCOc1cc2c(cnc3c4cc(OC)c(OC)cc4ccc23)cc1OC", "growth inhibition": "-17.9% (inactive)"}, {"smiles": "COc1cc(S(N)(=O)=O)c(OC)cc1N", "growth inhibition": "-5.6% (inactive)"}, {"smiles": "O=C(O)C(F)(F)C(F)(F)C(F)(F)C(F)(F)C(=O)O", "growth inhibition": "-45.8% (inactive)"}, {"smiles": "C=C(C)C(=O)O[C@H]1C[C@@]23O[C@@H]2CCC(=C[C@H]2OC(=O)C(=C)[C@H]12)COC3O", "note": "(stereo not given in full)", "growth inhibition": "7.7% (inactive)"}, {"smiles": "CCCCCCCCCCCCCCCCCCNc1ccccc1", "growth inhibition": "1.15% (inactive)"}, {"smiles": "Cc1ccc(S(=O)(=O)OC2C3OC(C)(C)OC3OC2C2CSC(=S=O)S2)cc1", "note": "(stereo not given)", "growth inhibition": "-3.15% (inactive)"}, {"smiles": "CNC(=O)c1ccccc1O", "growth inhibition": "5.15% (inactive)"}, {"smiles": "O=c1[nH]c(-c2ccccc2N=NN2CCCCC2)nc2ccccc12", "growth inhibition": "-4.45% (inactive)"}, {"smiles": "Cc1nc2ccccc2c(=O)n1C", "growth inhibition": "-5.4% (inactive)"}, {"smiles": "Cc1cc2c(c(N)c1C)C(=O)c1ccccc1C2=O", "growth inhibition": "26.2% (inactive)"}, {"smiles": "CCCCCCCCCCCCCCCCC(CCCCCCCCCCCCCCCC)c1ccccc1", "growth inhibition": "4.05% (inactive)"}, {"smiles": "NCCN.O=C([O-])CN1CCOCC1.[OH-].[Pt+4]", "growth inhibition": "-13.7% (inactive)"}, {"smiles": "C1=Nc2ccccc2/C1=C/C=C/c1ccccc1", "growth inhibition": "41.5% (inactive)"}, {"smiles": "COC(=O)c1cccc(Cl)c1C(=O)c1ccc(C)cc1C", "growth inhibition": "31.1% (inactive)"}, {"smiles": "O=C(Nc1ncnc2c1ncn2C1OC(COC(=O)c2ccccc2)C(OC(=O)c2ccccc2)C1OC(=O)c1ccccc1)c1ccccc1", "note": "(stereo not given)", "growth inhibition": "4.05% (inactive)"}, {"smiles": "C=C(C)C(=O)OCCOCC(CC)CCCC", "note": "(stereo not given)", "growth inhibition": "-3.35% (inactive)"}, {"smiles": "CCC(C)Nc1ccc(NS(=O)(=O)CCl)cc1", "note": "(stereo not given)", "growth inhibition": "6.6% (inactive)"}, {"smiles": "CN=C(N)SCCCSC(N)=NC", "growth inhibition": "15.6% (inactive)"}, {"smiles": "COC(=O)/C=C/C1C2C3(CCC(C)C12C)OCCS3", "note": "(stereo not given)", "growth inhibition": "-6.95% (inactive)"}, {"smiles": "Cc1cc2c(=O)cc(-c3ccc(F)cc3)oc2c(C(=O)O)c1C", "growth inhibition": "-4.4% (inactive)"}, {"smiles": "O=NN(CCCl)C(=O)NC1CCC(C(=O)O)CC1", "note": "(stereo not given)", "growth inhibition": "-0.75% (inactive)"}, {"smiles": "O=C1C(=O)C(c2ccccc2)(c2ccccc2)C(=O)N1c1ccccc1", "growth inhibition": "16.4% (inactive)"}, {"smiles": "Cc1c(NC(C)C)ccc(NC(C)C)c1C", "growth inhibition": "25.2% (inactive)"}, {"smiles": "COc1ccc2oc(=O)c(CC=C(C)C)c(O)c2c1C", "growth inhibition": "-25.2% (inactive)"}, {"smiles": "Clc1cc(Cl)c(Cl)c(Cl)c1Cl", "growth inhibition": "-2.7% (inactive)"}, {"smiles": "O=C(O)C1C2CCC(O2)C1C(=O)Nc1cccc2cccnc12", "note": "(stereo not given)", "growth inhibition": "22.5% (inactive)"}, {"smiles": "COc1cccc(/C=C2\\S/C(=N/Nc3nc(C)c(C)s3)NC2=O)c1O", "growth inhibition": "-8.65% (inactive)"}, {"smiles": "CCc1cc2c(cc1C(=O)/C=C\\c1cccc3ccccc13)C(C)(C)CCC2(C)C", "growth inhibition": "-3.5% (inactive)"}, {"smiles": "O=[N+]([O-])c1ccc(Oc2ccc(Cl)cc2)cc1", "growth inhibition": "-18.9% (inactive)"}, {"smiles": "CC12CCC3C(CCC4CCCCC43C)C1CCC2CO", "note": "(stereo not given)", "growth inhibition": "23.2% (inactive)"}, {"smiles": "CCCCSc1nc2c(=O)n(C)c(=O)n(C)c2n1C", "growth inhibition": "-12.7% (inactive)"}, {"smiles": "CCC1CC(=O)NC(=O)NC1=O", "note": "(stereo not given)", "growth inhibition": "7.2% (inactive)"}, {"smiles": "Cc1cc(Cl)ccc1C1OC(=O)c2c1ccc1ccccc21", "note": "(stereo not given)", "growth inhibition": "7.5% (inactive)"}, {"smiles": "Nc1ccc2ccccc2c1C(=O)c1ccccc1", "growth inhibition": "-23.6% (inactive)"}, {"smiles": "O=C(O)C1CCCN1/N=C/c1cccc([N+](=O)[O-])c1", "note": "(stereo not given)", "growth inhibition": "24.6% (inactive)"}, {"smiles": "CC(C)CCOc1ccc(C(N)=S)c2ccccc12", "growth inhibition": "84% (active)"}, {"smiles": "O=C(O)CC1CCC(CC(=O)O)CC1", "note": "(stereo not given)", "growth inhibition": "-12.7% (inactive)"}]}, {"assay": "NCI Yeast Anticancer Drug Screen. Data for the mlh1 rad18 strain (AID 175)", "conditions": "S. cerevisiae mlh1 rad18 strain growth inhibition; at 50.0 µM; stronger effect = higher value", "in_short": "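Growth inhibition of the yeast strain was measured after compound exposure and expressed relative to vehicle-treated controls. The strain carries defined defects in DNA damage repair.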", "values": [{"smiles": "O=C1c2ccc(=O)[nH]c2C(=O)C2CC3=C(CCCC3)CC12", "note": "(stereo not given)", "growth inhibition": "44.5% (inactive)"}, {"smiles": "Cc1cccc(N2CC3CC4C=CC3(C2)O4)c1", "note": "(stereo not given)", "growth inhibition": "13.1% (inactive)"}, {"smiles": "CCOC(=O)C(NC(N)=O)C(=O)OCC", "growth inhibition": "4.7% (inactive)"}, {"smiles": "CCOc1cc2c(cnc3c4cc(OC)c(OC)cc4ccc23)cc1OC", "growth inhibition": "-16.6% (inactive)"}, {"smiles": "COc1cc(S(N)(=O)=O)c(OC)cc1N", "growth inhibition": "-10.1% (inactive)"}, {"smiles": "O=C(O)C(F)(F)C(F)(F)C(F)(F)C(F)(F)C(=O)O", "growth inhibition": "-22.8% (inactive)"}, {"smiles": "C=C(C)C(=O)O[C@H]1C[C@@]23O[C@@H]2CCC(=C[C@H]2OC(=O)C(=C)[C@H]12)COC3O", "note": "(stereo not given in full)", "growth inhibition": "-22.8% (inactive)"}, {"smiles": "CCCCCCCCCCCCCCCCCCNc1ccccc1", "growth inhibition": "16.2% (inactive)"}, {"smiles": "Cc1ccc(S(=O)(=O)OC2C3OC(C)(C)OC3OC2C2CSC(=S=O)S2)cc1", "note": "(stereo not given)", "growth inhibition": "12.7% (inactive)"}, {"smiles": "CNC(=O)c1ccccc1O", "growth inhibition": "2.35% (inactive)"}, {"smiles": "O=c1[nH]c(-c2ccccc2N=NN2CCCCC2)nc2ccccc12", "growth inhibition": "1.8% (inactive)"}, {"smiles": "Cc1nc2ccccc2c(=O)n1C", "growth inhibition": "3.95% (inactive)"}, {"smiles": "Cc1cc2c(c(N)c1C)C(=O)c1ccccc1C2=O", "growth inhibition": "6.7% (inactive)"}, {"smiles": "CCCCCCCCCCCCCCCCC(CCCCCCCCCCCCCCCC)c1ccccc1", "growth inhibition": "18.6% (inactive)"}, {"smiles": "NCCN.O=C([O-])CN1CCOCC1.[OH-].[Pt+4]", "growth inhibition": "-19.9% (inactive)"}, {"smiles": "C1=Nc2ccccc2/C1=C/C=C/c1ccccc1", "growth inhibition": "21.8% (inactive)"}, {"smiles": "COC(=O)c1cccc(Cl)c1C(=O)c1ccc(C)cc1C", "growth inhibition": "11.4% (inactive)"}, {"smiles": "O=C(Nc1ncnc2c1ncn2C1OC(COC(=O)c2ccccc2)C(OC(=O)c2ccccc2)C1OC(=O)c1ccccc1)c1ccccc1", "note": "(stereo not given)", "growth inhibition": "34.6% (inactive)"}, {"smiles": "C=C(C)C(=O)OCCOCC(CC)CCCC", "note": "(stereo not given)", "growth inhibition": "-1.8% (inactive)"}, {"smiles": "CCC(C)Nc1ccc(NS(=O)(=O)CCl)cc1", "note": "(stereo not given)", "growth inhibition": "8.9% (inactive)"}, {"smiles": "CN=C(N)SCCCSC(N)=NC", "growth inhibition": "8.5% (inactive)"}, {"smiles": "COC(=O)/C=C/C1C2C3(CCC(C)C12C)OCCS3", "note": "(stereo not given)", "growth inhibition": "-30.1% (inactive)"}, {"smiles": "Cc1cc2c(=O)cc(-c3ccc(F)cc3)oc2c(C(=O)O)c1C", "growth inhibition": "33.3% (inactive)"}, {"smiles": "O=NN(CCCl)C(=O)NC1CCC(C(=O)O)CC1", "note": "(stereo not given)", "growth inhibition": "2.4% (inactive)"}, {"smiles": "O=C1C(=O)C(c2ccccc2)(c2ccccc2)C(=O)N1c1ccccc1", "growth inhibition": "-6.7% (inactive)"}, {"smiles": "Cc1c(NC(C)C)ccc(NC(C)C)c1C", "growth inhibition": "43.2% (inactive)"}, {"smiles": "COc1ccc2oc(=O)c(CC=C(C)C)c(O)c2c1C", "growth inhibition": "-51% (inactive)"}, {"smiles": "Clc1cc(Cl)c(Cl)c(Cl)c1Cl", "growth inhibition": "13.9% (inactive)"}, {"smiles": "O=C(O)C1C2CCC(O2)C1C(=O)Nc1cccc2cccnc12", "note": "(stereo not given)", "growth inhibition": "17.8% (inactive)"}, {"smiles": "COc1cccc(/C=C2\\S/C(=N/Nc3nc(C)c(C)s3)NC2=O)c1O", "growth inhibition": "2.2% (inactive)"}, {"smiles": "CCc1cc2c(cc1C(=O)/C=C\\c1cccc3ccccc13)C(C)(C)CCC2(C)C", "growth inhibition": "15% (inactive)"}, {"smiles": "O=[N+]([O-])c1ccc(Oc2ccc(Cl)cc2)cc1", "growth inhibition": "21.8% (inactive)"}, {"smiles": "CC12CCC3C(CCC4CCCCC43C)C1CCC2CO", "note": "(stereo not given)", "growth inhibition": "36.5% (inactive)"}, {"smiles": "CCCCSc1nc2c(=O)n(C)c(=O)n(C)c2n1C", "growth inhibition": "6.95% (inactive)"}, {"smiles": "CCC1CC(=O)NC(=O)NC1=O", "note": "(stereo not given)", "growth inhibition": "6.9% (inactive)"}, {"smiles": "Cc1cc(Cl)ccc1C1OC(=O)c2c1ccc1ccccc21", "note": "(stereo not given)", "growth inhibition": "13.8% (inactive)"}, {"smiles": "Nc1ccc2ccccc2c1C(=O)c1ccccc1", "growth inhibition": "-5.75% (inactive)"}, {"smiles": "O=C(O)C1CCCN1/N=C/c1cccc([N+](=O)[O-])c1", "note": "(stereo not given)", "growth inhibition": "-11.3% (inactive)"}, {"smiles": "CC(C)CCOc1ccc(C(N)=S)c2ccccc12", "growth inhibition": "95.2% (active)"}, {"smiles": "O=C(O)CC1CCC(CC(=O)O)CC1", "note": "(stereo not given)", "growth inhibition": "-1.65% (inactive)"}]}]}
